# The supplement of paper PMC10981050
# Several values for one entry are separate records, joined by “and”; a condition that tells them apart may be missing. Identical values can stand only once. Counter-ions that a name gives are not always drawn.
# Experiments:
# Experiment in all cases: cell viability relative to vehicle control; higher = less cytotoxic
# Conditions in all cases: 10 µM
# K562 = tested on: K562
# In short: (§1)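 CRISPR-edited mutant clones and isogenic wild-type clones from four leukaemia lines were screened against Selleck bioactive, kinase and epigenetic probe libraries, with identity-inconsistent compounds excluded. Each compound was acoustically dispensed at a single 10 µM dose into 384-well plates holding 2000 cells in 50 µL medium per well. After 48 h the supernatant was removed and CellTiter-Glo luminescence was read. Viability was expressed as percent of the on-plate vehicle control and analysed in Genedata Screener.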
# MARIMO = tested on: MARIMO
# In short: as §1
# MOLM14 = tested on: MOLM14
# In short: as §1
# OCI-AML2 = tested on: OCI-AML2
# In short: as §1
Structure (SMILES),cell viability (K562; SRSF2 genotype: SRSF2 P95H/wt),cell viability (K562; SRSF2 genotype: SRSF2 wt/wt) [%],cell viability (MARIMO; SRSF2 genotype: SRSF2 P95H/wt) [%],cell viability (MARIMO; SRSF2 genotype: SRSF2 wt/wt) [%],cell viability (MOLM14; SRSF2 genotype: SRSF2 P95H/wt) [%],cell viability (MOLM14; SRSF2 genotype: SRSF2 wt/wt) [%],cell viability (OCI-AML2; SRSF2 genotype: P95H/wt) [%],cell viability (OCI-AML2; SRSF2 genotype: wt/wt) [%]
C[C@@H]1CCO[C@H]2Cn3cc(C(=O)NCc4ccc(F)cc4F)c(=O)c(O)c3C(=O)N12,84.5% and 87%,77.5,84.3,98.4,94.1,94,92,98.5
CC(C)Oc1ccc(-c2nn([C@@H](C)c3oc4ccc(F)cc4c(=O)c3-c3cccc(F)c3)c3ncnc(N)c23)cc1F,89.1% and 94.3%,87.6,84.8,94.9,77,71.8,67.4,72.3
CC(C)=CCC[C@](C)(O[C@@H]1O[C@H](CO[C@@H]2O[C@@H](CO)[C@H](O)[C@H]2O)[C@@H](O)[C@H](O)[C@H]1O)[C@H]1CC[C@]2(C)[C@@H]1[C@H](O)C[C@@H]1[C@@]3(C)CC[C@H](O[C@@H]4O[C@H](CO)[C@@H](O)[C@H](O)[C@H]4O[C@@H]4O[C@H](CO)[C@@H](O)[C@H](O)[C@H]4O)C(C)(C)[C@@H]3CC[C@]12C [Ginsenoside Rc],103% and 101%,100,99.1,101,110,99.2,104,93.5
CC(C)c1cc(C(C)C)c(CC(=O)NS(=O)(=O)Oc2c(C(C)C)cccc2C(C)C)c(C(C)C)c1 [Avasimibe (CI-1011)],79.7% and 76.5%,64.5,80.8,92.2,68.6,78.6,92.5,84.8
Cc1cc(C)c(-c2csc(NC(=O)c3ccccc3)n2)c(C)c1,58.4% and 51.8%,51,35.1,31.6,45,40.5,39.5,27.5
COc1cccc(CCc2ccccc2OCC(CN(C)C)OC(=O)CCC(=O)O)c1 (stereo not drawn) [Sarpogrelate hydrochloride],90.3% and 96%,92.4,84.3,89.3,88.1,102,96.9,100
CN(CC(=O)N(Cc1ccc(C2CCCCC2)cc1)c1ccc(C(=O)O)c(O)c1)S(=O)(=O)c1c(F)c(F)c(F)c(F)c1F,38% and 23.1%,13.9,57.8,28.6,0.63,0.38,1.74,5.48
COc1ccc2c3c1O[C@H]1C[C@@H](O)C=C[C@@]31CCN(C)C2 [Galanthamine],103% and 106%,99.9,102,106,97.9,105,109,95
O=C(Nc1nccs1)C(c1cc(F)ccc1O)N1Cc2ccccc2C1=O (stereo not drawn),103% and 94.9%,96.6,94.6,105,98,97.6,93.9,100
C[S+](CC[C@H](N)C(=O)[O-])C[C@H]1O[C@@H](n2cnc3c(N)ncnc32)[C@H](O)[C@@H]1O (stereo partly drawn) [Ademetionine disulfate tosylate],105% and 97.3%,103,102,110,112,115,117,110
O=c1[nH]ccc2c(S(=O)(=O)N3CCCNCC3)cccc12 [Hydroxyfasudil (HA-1100)HCl],95.5% and 99.7%,96.5,96.5,92.7,95.6,101,95.7,90.5
COc1ccccc1-c1cc(Nc2cccc(CS(N)(=O)=O)c2)ncn1,90.2% and 89.9%,91.5,29.4,45.6,26.5,5.12,18.1,30
CCCCOc1c(C(=O)c2c(F)cc(C)cc2F)c[nH]c2nncc1-2,104% and 105%,114,72.6,84.8,68.8,87.7,57.1,59.5
O=c1[nH]cnc2nc[nH]c12 [Hypoxanthine],98.8% and 108%,96.8,101,116,103,115,103,105
O=S(=O)(O)Oc1ccc(C(c2ccc(OS(=O)(=O)O)cc2)c2ccccn2)cc1 [Sodium Picosulfate],103% and 102%,108,106,112,103,104,104,101
O=c1ccc2cc(O)ccc2o1 [6-Hydroxycoumarin],99.5% and 104%,102,99,90.9,104,101,97.9,99
CC(C)(CO)c1cc2cc(NC(=O)C3(c4ccc5c(c4)OC(F)(F)O5)CC3)c(F)cc2n1C[C@@H](O)CO,95.8% and 95.3%,87.5,92.7,109,91.5,91.7,95.7,96
COc1ccc2c(c1O)-c1c(O)c(OC)cc3c1[C@H](C2)[N+](C)(C)CC3 [Magnoflorinechloride],99.2% and 99.7%,98.2,99.4,103,103,102,93.8,98.7
CC(C)(Oc1ccc(C2CC2(Cl)Cl)cc1)C(=O)O (stereo not drawn) [Ciprofibrate],101% and 96.8%,97.7,89.6,106,98,99.4,94.3,110
Cc1ccn[nH]1 [3-Methylpyrazole],112% and 104%,103,107,110,99.3,105,95.4,106
C=CC(=O)N1CC[C@@H](Oc2nc(Nc3ccc(N4CCC(N5CCN(C)CC5)CC4)cc3)c(C(N)=O)nc2CC)C1 [ASP8273 (Naquotinib)],51.2% and 34.1%,47.1,26.7,29.7,8.47,10.5,20.4,24.4

Structure (SMILES),cell viability (K562; SRSF2 genotype: SRSF2 P95H/wt),cell viability (K562; SRSF2 genotype: SRSF2 wt/wt) [%],cell viability (MARIMO; SRSF2 genotype: SRSF2 P95H/wt) [%],cell viability (MARIMO; SRSF2 genotype: SRSF2 wt/wt) [%],cell viability (MOLM14; SRSF2 genotype: SRSF2 P95H/wt) [%],cell viability (MOLM14; SRSF2 genotype: SRSF2 wt/wt) [%],cell viability (OCI-AML2; SRSF2 genotype: P95H/wt) [%],cell viability (OCI-AML2; SRSF2 genotype: wt/wt) [%]
COc1ccc(-c2cc(=O)c3c(O)c(OC)c(O)c(OC)c3o2)cc1 [Lysionotin],104% and 98%,98.9,97.9,114,64,76.8,74.8,83
C[C@@H]1O[C@@H](O[C@@H]2[C@@H](O)[C@H](OCCc3ccc(O)c(O)c3)O[C@H](CO)[C@H]2OC(=O)/C=C/c2ccc(O)c(O)c2)[C@H](O)[C@H](O)[C@H]1O [Verbascoside],86.6% and 86%,87.4,82.8,92.3,81.9,92.9,92.7,92.5
CC(=O)Nc1nc2c(Oc3cc(-c4ccc(C(F)(F)F)cc4)ncn3)cccc2s1,99.6% and 93%,88,93.3,103,95.9,97.7,90.6,88.9
CCN(CC)Cc1cc(Nc2ccnc3cc(Cl)ccc23)ccc1O [Amodiaquine hydrochloride],80.3% and 76.8%,74,61,67.4,40.2,31.1,39,33.4
CCN(CC)CCOC(=O)c1ccc(N)cc1 [Procaine (Novocaine) HCl],98.7% and 100%,95.9,109,112,98.6,99.7,93.2,110
Cc1cn([C@H]2C[C@H](N=[N+]=[N-])[C@@H](CO)O2)c(=O)[nH]c1=O [Zidovudine (Retrovir)],96.5% and 101%,101,102,113,95.5,105,101,105
O=P(O)(O)C(O)(Cc1cccnc1)P(=O)(O)O [Risedronate sodium],95.3% and 102%,91.4,88.9,102,91.8,101,93.7,98.3
CNC(=C[N+](=O)[O-])NCCSCc1csc(CN(C)C)n1 [Nizatidine],106% and 107%,102,101,107,103,101,92.9,108
CCn1c2ccccc2c2cc(Nc3ccnc(NCCCN4CCOCC4)n3)ccc21,4.34% and 6.16%,6.8,19.1,24.9,2.38,0.71,0.41,1.05
CC1(C)O[C@@H]2C[C@H]3[C@@H]4C[C@H](F)C5=CC(=O)C=C[C@]5(C)[C@@]4(F)[C@@H](O)C[C@]3(C)[C@]2(C(=O)CO)O1 [Fluocinolone acetonide (Flucort-N)],95% and 96%,92.6,98.3,104,95.6,91.6,100,109
COc1nc(N)nc2c1ncn2[C@@H]1O[C@H](CO)[C@@H](O)[C@@H]1O [Nelarabine (Arranon)],98.2% and 96.9%,99.6,95.5,91.2,90.7,93.5,94.7,94.5
O=C(O)c1cc(/N=N/c2ccc(S(=O)(=O)Nc3ccccn3)cc2)ccc1O [Sulfasalazine (Azulfidine)],99% and 96.4%,94.4,96.3,101,93.7,98.9,96.4,103
C[C@@H]1O[C@@H](OC[C@H]2O[C@@H](Oc3c(-c4ccc(OCCO)c(OCCO)c4)oc4cc(OCCO)cc(O)c4c3=O)[C@H](O)[C@@H](O)[C@@H]2O)[C@H](O)[C@H](O)[C@H]1O [Troxerutin],105% and 90.9%,86.2,78.9,92.2,86.3,91.9,91.5,88
CCCSc1ccc2[nH]c(NC(=O)OC)nc2c1 [Albendazole (Albenza)],19.1% and 33.6%,30.6,9.83,11.3,6.95,2.47,5.18,12.9
CC1=C[C@H]2[C@@H](CC1)[C@H](C)CC[C@H]2[C@@H](C)C(=O)O [Dihydroartemisinic acid],99.8% and 91.7%,99.6,101,104,94.6,101,98.5,109
O=C(Nc1cnn2ccc(N3CCC[C@@H]3c3cc(F)ccc3F)nc12)N1CC[C@H](O)C1 [LOXO-101(sulfate)],104% and 105%,104,113,118,97.6,104,98.2,104
Cc1c(NC(=O)OC[C@@H]2COCCN2)cn2ncnc(Nc3ccc4c(cnn4Cc4cccc(F)c4)c3)c12,75.3% and 73.2%,71.7,76.4,79.8,63.8,69.6,68.7,64.8
COc1cc(Nc2ncc(F)c(Nc3ccc4c(n3)NC(=O)C(C)(C)O4)n2)cc(OC)c1OC [R406(free base)],95% and 101%,104,72.2,85.1,25.2,16,42.1,56.3
C[C@H]1C[C@H]2[C@@H]3CCC4=CC(=O)C=C[C@]4(C)[C@H]3C(=O)C[C@]2(C)[C@@]1(O)C(=O)CO [Betapar (Meprednisone)],98.4% and 97.3%,93,101,106,105,105,89,104
O=C(O)/C=C/c1ccc(O)c(O)c1 [Caffeic acid],99.1% and 100%,94.3,94.2,105,97.7,101,76.2,92.7
